The results in this text go back to ChEMBL document CHEMBL3988442, “University of Dundee, Small-Polar-MMV Screening Library” (2021).

The campaign covered roughly 69,000 compounds. About 1,000 (1.4%) showed an effect of 50% or more. The sample holds strong results, similar compounds and a random draw of the others, so the mix is not that of the screen.

The subject of this assay is Leishmania donovani. Nature of the assay: Leishmania intramacrophage assay. The assay is classed as functional, organism-based. Also noted: scale not given: in the data most compounds retested in dose-response had high values.

`Cc1nc(C2CCCN2C(=O)Cn2cncn2)no1` (configuration not stated): the “Percent Effect” value (30 µM) is given as 21.12%.

Consider `CCOC(=O)c1sc2ccsc2c1CNC(=O)COC`, for which, under “30 µM”, the “Percent Effect” value stood at 13.66%.

With `O=C(NCC(O)c1ccoc1)Nc1cccs1` (configuration not stated), where the note is “30.3 µM, […]”, the “Percent Effect” value came to 10.34%.

In the case of `CCC(CC)(CCO)CNC(=O)c1ccon1`, the “Percent Effect” value (30.3 µM, […]) is recorded as 7.917%.

As for `COCc1ccccc1CNCc1c(C(C)C)nn(C)c1N(C)C`, where the note is “30 µM”, the “Percent Effect” value turned out to be 21.29%.

As for `CC(C)c1nn(C)c(N(C)C)c1CNCc1ccccc1CN(C)C`, for the setting “30 µM, 30.03 µM”, the “Percent Effect” value came out at 50.34%.

Consider `CC(C)c1nn(C)c(N(C)C)c1CNCc1ccccc1CO.Cl`, for which the “Percent Effect” value (30 µM) is on record as 5.046%.

For the molecule `O=C1N(C2CCCCC2)CCCC12CCN(S(=O)(=O)c1cccnc1)C2` (configuration not stated), where the note is “30.3 µM, […]”, the “Percent Effect” value came to 18%.

Take `O=C(NC1CC1)[C@H]1C[C@@H]2CCN(CCc3ccccc3)C[C@H]2O1.O=C(O)C(F)(F)F`: the “Percent Effect” value (30 µM, 30.03 µM) came to 7.043%.

As to `CNC(=O)[C@H]1C[C@@H]2CN(Cc3cccc(C)c3)C[C@H]1O2.O=C(O)C(F)(F)F`, the “Percent Effect” value (30.3 µM, […]) was determined as 36.09%.

On to `CNC(=O)[C@H]1C[C@@H]2CCN(CCc3ccccc3)C[C@@H]2O1.O=C(O)C(F)(F)F`, for which the “Percent Effect” value (30.3 µM, […]) came to 53.78%.

Take `CNC(=O)[C@H]1C[C@@H]2CN(Cc3ccccc3)C[C@H]1O2.O=C(O)C(F)(F)F`: where the note is “30.3 µM, […]”, the “Percent Effect” value is 55.32%.

Consider `O=C(NC1CCC1)[C@@H]1C[C@@H]2CCN(CCc3ccccc3)C[C@H]2O1.O=C(O)C(F)(F)F`, for which the “Percent Effect” value (30.3 µM, […]) is reported as -19.62%.

Consider `CC(C)NC(=O)[C@@H]1C[C@@H]2CCN(Cc3ccoc3)C[C@H]2O1.O=C(O)C(F)(F)F`, for which the “Percent Effect” value (30.3 µM, […]) is reported as 11.62%.

With `COCCNC(=O)[C@H]1C[C@@H]2CCN(CCc3ccccc3)C[C@@H]2O1.O=C(O)C(F)(F)F`, the “Percent Effect” value (30.3 µM, […]) was 34.91%.

Turning to `CNC(=O)[C@H]1C[C@@H]2CN(Cc3ccc(C)cc3)C[C@H]1O2.O=C(O)C(F)(F)F`, under “30.3 µM, […]”, the “Percent Effect” value is 47.12%.

On to `O=C(NC1CC1)[C@@H]1C[C@@H]2CCN(Cc3ccoc3)C[C@@H]2O1.O=C(O)C(F)(F)F`, for which the “Percent Effect” value (30.3 µM, […]) is 29.69%.

As for `O=C(NC1CCCC1)[C@@H]1C[C@@H]2CCN(Cc3ccoc3)C[C@H]2O1.O=C(O)C(F)(F)F`, the “Percent Effect” value (30.3 µM, […]) is listed as 62.18%.

Take `COCCNC(=O)[C@H]1C[C@@H]2CCN(CCc3ccccc3)C[C@H]2O1.O=C(O)C(F)(F)F`: under “30.3 µM, […]”, the “Percent Effect” value came out at 57.9%.

Consider `O=C(NCC1CC1)[C@H]1C[C@@H]2CCN(CCc3ccccc3)C[C@H]2O1.O=C(O)C(F)(F)F`, for which the “Percent Effect” value (30.3 µM, […]) is recorded as -22.31%.

On to `CC(C)NC(=O)[C@@H]1C[C@@H](N)CN1C(=O)CCSCc1ccccc1`, for which the “Percent Effect” value (30.3 µM, […]) is listed as 17.42%.

On to `CCC[C@H]1CN(CCS(C)(=O)=O)C[C@@H]1NC(=O)c1cc(CC)on1`, for which, for the setting “30.3 µM, […]”, the “Percent Effect” value is -7.054%.

For `CCS(=O)(=O)NCC1OCCc2cn(CCOC)nc21` (configuration not stated), the “Percent Effect” value (30.3 µM, […]) is recorded as 22.39%.

As for `CNc1nc(CNC(=O)Nc2cccc(COCCOC(C)C)c2)cs1`, the “Percent Effect” value (30.3 µM, […]) was 10.56%.

For the molecule `Cc1cc(O)n2nc(C3CCN(C(=O)c4ccccn4)CC3)cc2n1`, for the setting “30.3 µM, […]”, the “Percent Effect” value was -30.04%.

Consider `O=C(NCCCn1cncn1)N1CCCCCC1`, for which the “Percent Effect” value (30 µM) was found to be 20.62%.

Regarding `CCS(=O)(=O)NCCNC(=O)c1cc(Cl)c2c(c1)OCCCO2`, the “Percent Effect” value (30 µM, 30.03 µM) is 35.29%.

On to `COc1cccc2c1OCCCN(Cc1ncccc1C(=O)O)C2`, for which the “Percent Effect” value (30.3 µM, […]) is -9.577%.

Take `CN(CCCOc1ccccc1)C(=O)CN1CCc2cncnc2C1`: the “Percent Effect” value (30 µM, 30.03 µM) is 6.848%.

For `N[C@@H]1CC[C@@H](NC(=O)c2ccccc2OC(F)(F)C(F)F)C1`, the “Percent Effect” value (30.3 µM, […]) is on record as -30%.

`Cc1noc([C@]23COC[C@H]2CN(C(=O)COC2CCCC2)C3)n1`: the “Percent Effect” value (30.3 µM, […]) is 14.27%.

For the molecule `Cc1noc([C@]23COC[C@H]2CN(C(=O)Cc2ccsc2)C3)n1`, the “Percent Effect” value (30.3 µM, […]) was determined as 57.44%.

For the molecule `CCOCC(=O)N1C[C@@H]2COC[C@]2(c2nc(C)no2)C1`, the “Percent Effect” value (30.3 µM, […]) came out at 46.85%.

As for `O=C(O)C(F)(F)F.c1cc(CN2CCC3(CCOCC3COCC3CC3)CC2)co1` (configuration not stated), the “Percent Effect” value (30.3 µM, […]) turned out to be 12%.

On to `Fc1cccc(N2CCCC3(CN(Cc4nccs4)CCO3)C2)c1.O=C(O)C(F)(F)F.O=C(O)C(F)(F)F` (configuration not stated), for which the “Percent Effect” value (30.3 µM, […]) came to 41.24%.

In the case of `Fc1cccc(N2CCCC3(C2)CN(c2ncccn2)CCO3)c1.O=C(O)C(F)(F)F.O=C(O)C(F)(F)F` (configuration not stated), the “Percent Effect” value (30 µM, 30.03 µM) is 0.139%.

As for `CC(C)C1=NOC2(CCN(Cc3c[nH]c4ccccc34)CC2)C1`, where the note is “30.3 µM, […]”, the “Percent Effect” value is on record as 1.888%.

For `c1ccc(C2=NOC3(CCN(Cc4c[nH]c5ccccc45)CC3)C2)cc1`, for the setting “30.3 µM, […]”, the “Percent Effect” value came out at 96.36%.

`c1cncc(C2=NOC3(CCN(Cc4c[nH]c5ccccc45)CC3)C2)c1`: under “30.3 µM, […]”, the “Percent Effect” value was 11.25%.

On to `CN(C(=O)c1ccc(S(=O)(=O)NC(C)(C)C)cc1)C1(C#N)CCC1`, for which, under “30.3 µM, […]”, the “Percent Effect” value is 6.383%.

`CN1CCN(Cc2nnc(C3CCN(CC4CC4)CC3)n2C)CC1`: where the note is “30 µM, 30.03 µM”, the “Percent Effect” value is reported as 36.3%.

Turning to `CC(C)=CCN1CCC(c2nnc(CN3CCN(C)CC3)n2C)CC1`, the “Percent Effect” value (30.3 µM, […]) amounted to 50.84%.

Regarding `CN1CCC(c2nnc(CN3CCC(O)CC3)n2C)CC1`, the “Percent Effect” value (30 µM, 30.03 µM) is given as 13.07%.

Turning to `CCc1sc(-c2nnc(CNC(C)Cn3cccn3)o2)cc1C` (configuration not stated), the “Percent Effect” value (30.3 µM, […]) is given as -1.714%.

On to `O=C(c1cnc(Nc2ccccc2)nc1)N1CCC(O)(CO)CC1`, for which the “Percent Effect” value (30.3 µM, […]) is given as -16.52%.

In the case of `c1cnn(CCNCc2cnc(N3CCCC3)nc2)c1`, where the note is “30.3 µM, […]”, the “Percent Effect” value is reported as 36.96%.

For `c1ccc(Cn2cccn2)c(CNCc2cnc(N3CCCC3)nc2)c1`, the “Percent Effect” value (30.3 µM, […]) came to 54.07%.
